In the supplement of paper PMC12350171:
Structures can show the parent of a compound that is named as a salt.

Legend:
Conditions in all cases: 20 µM
[1] = tested on: Haemophilus parainfluenzae; assay: growth AUC normalised to DMSO control (fraction of control); higher = less growth inhibition, active = hit call of the paper
Method in brief: (§1)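 After two anaerobic passages, pathogens were added at a starting OD578 of 0.01 to pre-reduced mGAM plates holding compound at 20 μM with 1% DMSO; hemin and NAD were supplemented for Haemophilus parainfluenzae. Sealed with breathable membranes, plates were read at OD578 hourly for 24 h, in three biological replicates. The trapezoidal rule, applied up to the exponential-to-stationary transition, gave the growth-curve AUC, which was normalised to DMSO controls on the same plate.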

[2] = tested on: Salmonella enterica typhimurium; assay: as above
Method in brief: as §1

Shigella flexneri = assay: as above
Method in brief: as §1

Vibrio cholerae = assay: as above
Method in brief: as §1

[3] = tested on: Yersinia pseudotuberculosis; assay: as above
Method in brief: as §1

P. vulgatus RND KO = assay: growth AUC normalised to DMSO control (median) (fraction of control); higher = less growth inhibition, active = hit call of the paper
Method in brief: (§2)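 Anaerobic growth was tracked hourly at OD578 for 24 h in 96-well plates of mGAM seeded at OD578 0.01 with each approved-drug library compound at 20 μM and 1% DMSO. Strains had first been passaged twice overnight without oxygen. Three biological replicates were run. The reported median is the area under the curve, calculated by the trapezoidal rule on curves truncated at entry into stationary phase and normalised to vehicle wells on the same plate.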

P. vulgatus WT = assay: as above
Method in brief: as §2

[4] = tested on: S. enterica typhimurium WT; assay: as above
Method in brief: as §2

[5] = tested on: S. enterica typhimurium tolC KO; assay: as above
Method in brief: as §2

Measured: growth AUC normalised to DMSO control
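Throughout, for growth AUC normalised to DMSO control (median): active when median AUC fell below 0.1.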

C=C1CC[C@@]2(O)[C@H]3Cc4ccc(O)c5c4[C@@]2(CCN3CC2CC2)[C@H]1O5 [Nalmefene hydrochloride]
inactive: [1] 0.969 | [2] 1.01 | Shigella flexneri 1.03 | Vibrio cholerae 1.02 | [3] 1.03 | P. vulgatus RND KO 1 | P. vulgatus WT 1.03 | [4] 1 | [5] 1.01

COc1cc([C@@H]2c3cc4c(cc3[C@H](O)[C@H]3COC(=O)[C@H]23)OCO4)cc(OC)c1OC [Podophyllotoxin]
inactive: [1] 1.04 | [2] 0.999 | Shigella flexneri 0.999 | Vibrio cholerae 1.02 | [3] 1.01 | P. vulgatus RND KO 1 | P. vulgatus WT 1.02 | [4] 0.998 | [5] 0.996

CCN(CC)C(C)C(=O)c1ccccc1 (stereo not drawn) [Amfepramone hydrochloride]
inactive: [1] 0.998 | [2] 0.995 | Shigella flexneri 0.982 | Vibrio cholerae 0.999 | [3] 1.02 | P. vulgatus RND KO 1.01 | P. vulgatus WT 1.01 | [4] 1.01 | [5] 0.988

CNC(C)(C)Cc1ccccc1 [Mephentermine hemisulfate]
inactive: [1] 1.09 | [2] 1.03 | Shigella flexneri 1.03 | Vibrio cholerae 1.06 | [3] 0.977 | P. vulgatus RND KO 1.03 | P. vulgatus WT 1.08 | [4] 1 | [5] 0.994

CC(C)(C)NCC(O)c1cc(Cl)c(N)c(Cl)c1 (stereo not drawn) [Clenbuterol hydrochloride]
inactive: [1] 0.984 | [2] 0.958 | Shigella flexneri 0.979 | Vibrio cholerae 0.992 | [3] 0.993 | P. vulgatus RND KO 0.981 | P. vulgatus WT 1.01 | [4] 1 | [5] 0.992

CCC1(C)CC(=O)NC(=O)C1 [Bemegride]
inactive: [1] 1.02 | [2] 1.02 | Shigella flexneri 1.01 | Vibrio cholerae 1.05 | [3] 1.01 | P. vulgatus RND KO 1.03 | P. vulgatus WT 1.08 | [4] 1.02 | [5] 1.01

C[N+]1([O-])[C@@H]2C[C@@H](OC(=O)[C@H](CO)c3ccccc3)C[C@H]1[C@@H]1O[C@@H]12 (stereo partly drawn) [Scopolamin-N-oxide hydrobromide]
inactive: [1] 0.991 | [2] 0.992 | Shigella flexneri 1.02 | Vibrio cholerae 1.07 | [3] 1.01 | P. vulgatus RND KO 1.04 | P. vulgatus WT 1.02 | [4] 1.02 | [5] 1.01

C[N+]1(C)CCCC(OC(=O)C(O)(c2ccccc2)c2ccccc2)C1 (stereo not drawn) [Mepenzolate bromide]
inactive: [1] 0.915 | [2] 1.01 | Shigella flexneri 0.986 | Vibrio cholerae 0.947 | [3] 1 | P. vulgatus RND KO 1.02 | P. vulgatus WT 1.05 | [4] 1.01 | [5] 0.996

CC(=O)OCC(=O)[C@H]1CC[C@H]2[C@@H]3CC[C@H]4C[C@H](O)CC[C@]4(C)[C@H]3C(=O)C[C@]12C [Alfadolone acetate]
inactive: [1] 1.26 | [2] 1.01 | Shigella flexneri 0.99 | Vibrio cholerae 0.987 | [3] 0.992 | P. vulgatus RND KO 1.04 | P. vulgatus WT 1.05 | [4] 1.01 | [5] 0.941

CCN(C)C(=O)Oc1cccc([C@H](C)N(C)C)c1 [Rivastigmine]
inactive: [1] 1.13 | [2] 1.04 | Shigella flexneri 1.02 | Vibrio cholerae 1.11 | [3] 1.04 | P. vulgatus RND KO 1.01 | P. vulgatus WT 1.03 | [4] 1.01 | [5] 1.02

CC[C@@H](C(N)=O)N1CCCC1=O [Levetiracetam]
inactive: [1] 1.04 | [2] 1.01 | Shigella flexneri 1.03 | Vibrio cholerae 1.05 | [3] 1.01 | P. vulgatus RND KO 1.01 | P. vulgatus WT 1.03 | [4] 1.01 | [5] 1

CN1[C@@H]2C[C@@H](OC(=O)[C@H](CO)c3ccccc3)C[C@H]1[C@@H]1O[C@@H]12 [Scopolamine hydrochloride]
inactive: [1] 1.06 | [2] 1.03 | Shigella flexneri 1.06 | Vibrio cholerae 1.06 | [3] 1.03 | P. vulgatus RND KO 1.03 | P. vulgatus WT 1.05 | [4] 1 | [5] 1.01

CC(Cc1ccc(O)cc1)NCC(O)c1cc(O)cc(O)c1 (stereo not drawn) [Fenoterol hydrobromide]
inactive: [1] 0.991 | [2] 1.01 | Shigella flexneri 0.962 | Vibrio cholerae 1.01 | [3] 0.998 | P. vulgatus RND KO 1.03 | P. vulgatus WT 1.03 | [4] 1.01 | [5] 1

C[CH2][Hg][S]c1ccccc1C(=O)[O-].[Na+] [Thimerosal]
active: [2] 0.932 | Shigella flexneri 0.828 | P. vulgatus RND KO 0.0191
inactive: [1] 1.2 | Vibrio cholerae 0.935 | [3] 1 | P. vulgatus WT 0.341 | [4] 0.91 | [5] 0.956

NCCc1c[nH]c2ccc(O)cc12 [Serotonin hydrochloride]
inactive: [1] 1.07 | [2] 0.983 | Shigella flexneri 1.02 | Vibrio cholerae 1.06 | [3] 0.981 | P. vulgatus RND KO 1.04 | P. vulgatus WT 1.08 | [4] 1 | [5] 0.998

CCC1(CC)C(=O)C=CNC1=O [Pyrithyldione]
inactive: [1] 1.01 | [2] 0.992 | Shigella flexneri 1 | Vibrio cholerae 1.05 | [3] 1 | P. vulgatus RND KO 1.01 | P. vulgatus WT 1 | [4] 1.02 | [5] 0.998

CC(=O)O[C@H]1C[C@@H]2CC[C@@H]3[C@H](CC[C@@]4(C)[C@H]3C[C@H]([N+]3(C)CCCCC3)[C@@H]4OC(C)=O)[C@@]2(C)C[C@@H]1[N+]1(C)CCCCC1 [Pancuronium bromide]
inactive: [1] 1.04 | [2] 1.01 | Shigella flexneri 1.05 | Vibrio cholerae 1.04 | [3] 1 | P. vulgatus RND KO 1.01 | P. vulgatus WT 1.04 | [4] 1.03 | [5] 1.01

CC(CCc1ccccc1)NC(C)C(O)c1ccc(O)cc1 (stereo not drawn) [Nylidrin]
inactive: [1] 0.988 | [2] 0.987 | Shigella flexneri 0.994 | Vibrio cholerae 0.983 | [3] 0.993 | P. vulgatus RND KO 1 | P. vulgatus WT 0.998 | [4] 1 | [5] 0.991

C[C@@H]1CN([C@H]2CC[C@](C#N)(c3ccc(F)cc3)CC2)CC[C@]1(C(=O)O)c1ccccc1 [Levocabastine hydrochloride]
inactive: [1] 1.02 | [2] 1 | Shigella flexneri 1.02 | [3] 0.997 | P. vulgatus RND KO 0.989 | P. vulgatus WT 1.05 | [4] 0.997 | [5] 1.01
active: Vibrio cholerae 0.239

O=P1(N(CCCl)CCCl)NCCCO1 (stereo not drawn) [Cyclophosphamide]
inactive: [1] 1.04 | [2] 1.02 | Shigella flexneri 1.01 | Vibrio cholerae 1.04 | [3] 1.01 | P. vulgatus RND KO 0.998 | P. vulgatus WT 1 | [4] 1.01 | [5] 0.997

O=C(CCCN1CCC(n2c(=O)[nH]c3ccccc32)CC1)c1ccc(F)cc1 [Benperidol]
inactive: [1] 1.03 | [2] 0.981 | Shigella flexneri 0.998 | Vibrio cholerae 0.998 | [3] 0.975 | P. vulgatus RND KO 1.01 | P. vulgatus WT 1.02 | [4] 0.993 | [5] 0.956

Fc1ccc(C(OCCN2CCN(CCCc3ccccc3)CC2)c2ccc(F)cc2)cc1
inactive: [1] 0.991 | [2] 1 | Shigella flexneri 0.998 | Vibrio cholerae 0.944 | [3] 0.995 | P. vulgatus RND KO 0.994 | P. vulgatus WT 0.966 | [4] 0.999 | [5] 0.914

O=[N+]([O-])O[C@@H]1CO[C@H]2[C@@H]1OC[C@@H]2O [Isosorbide mononitrate]
inactive: [1] 1.05 | [2] 1.01 | Shigella flexneri 1.03 | Vibrio cholerae 1.02 | [3] 1 | P. vulgatus RND KO 0.946 | P. vulgatus WT 0.958 | [4] 1 | [5] 0.99

CC(=O)O[C@H]1CC[C@@]2(C)C(=CC[C@@H]3[C@@H]2CC[C@]2(C)C(=O)CC[C@@H]32)C1 [Dehydroisoandosterone 3-acetate]
inactive: [1] 0.989 | [2] 0.995 | Shigella flexneri 0.966 | Vibrio cholerae 0.988 | [3] 1 | P. vulgatus RND KO 0.976 | P. vulgatus WT 0.952 | [4] 0.991 | [5] 0.903

CN(C)[C@@H]1C(=O)C(C(N)=O)=C(O)[C@@]2(O)C(=O)C3=C(O)c4c(O)cccc4[C@@](C)(O)[C@H]3[C@H](O)[C@@H]12 [Oxytetracycline dihydrate]
active: [1] 0.0523 | [2] 0.00147 | Shigella flexneri 0.015 | Vibrio cholerae 0.0278 | [3] 0.0752 | P. vulgatus RND KO 0.00913 | P. vulgatus WT 0.0112 | [4] 0.0149 | [5] 0.00753

OC(c1ccccc1)(c1ccccc1)C1CCNCC1 [Azacyclonol]
inactive: [1] 0.982 | [2] 0.999 | Shigella flexneri 0.988 | Vibrio cholerae 0.967 | [3] 1 | P. vulgatus RND KO 1 | P. vulgatus WT 1.03 | [4] 1.01 | [5] 0.99

CN[C@@H]1C[C@@H](c2ccc(Cl)c(Cl)c2)c2ccccc21 [Indatraline hydrochloride]
inactive: [1] 1.04 | [2] 1.02 | Shigella flexneri 1.05 | Vibrio cholerae 1 | [3] 1.02 | P. vulgatus RND KO 0.973 | P. vulgatus WT 1.08 | [4] 0.996 | [5] 0.95
